# Measured values as given in article PMC4336329 (PLoS ONE, 2015).
# The campaign covered roughly 310,000 compounds. About 14,000 (4.5%) showed an effect of 50% or more. Effects have a minus sign here. This is one part of a sample in which strong results are shown more often than they occur.
# Target: human ether-à-go-go-related gene (hERG) potassium channel (human, UniProt Q12809)
# Assay: primary screen, population patch clamp on CHO cells stably expressing hERG; higher = less effect of the substance
# 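Further: peak tail current of the secondary pulse compared with the same well before compound.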
# Chain of human ether-à-go-go-related gene (hERG) potassium channel (Q12809 whole entry, looked up): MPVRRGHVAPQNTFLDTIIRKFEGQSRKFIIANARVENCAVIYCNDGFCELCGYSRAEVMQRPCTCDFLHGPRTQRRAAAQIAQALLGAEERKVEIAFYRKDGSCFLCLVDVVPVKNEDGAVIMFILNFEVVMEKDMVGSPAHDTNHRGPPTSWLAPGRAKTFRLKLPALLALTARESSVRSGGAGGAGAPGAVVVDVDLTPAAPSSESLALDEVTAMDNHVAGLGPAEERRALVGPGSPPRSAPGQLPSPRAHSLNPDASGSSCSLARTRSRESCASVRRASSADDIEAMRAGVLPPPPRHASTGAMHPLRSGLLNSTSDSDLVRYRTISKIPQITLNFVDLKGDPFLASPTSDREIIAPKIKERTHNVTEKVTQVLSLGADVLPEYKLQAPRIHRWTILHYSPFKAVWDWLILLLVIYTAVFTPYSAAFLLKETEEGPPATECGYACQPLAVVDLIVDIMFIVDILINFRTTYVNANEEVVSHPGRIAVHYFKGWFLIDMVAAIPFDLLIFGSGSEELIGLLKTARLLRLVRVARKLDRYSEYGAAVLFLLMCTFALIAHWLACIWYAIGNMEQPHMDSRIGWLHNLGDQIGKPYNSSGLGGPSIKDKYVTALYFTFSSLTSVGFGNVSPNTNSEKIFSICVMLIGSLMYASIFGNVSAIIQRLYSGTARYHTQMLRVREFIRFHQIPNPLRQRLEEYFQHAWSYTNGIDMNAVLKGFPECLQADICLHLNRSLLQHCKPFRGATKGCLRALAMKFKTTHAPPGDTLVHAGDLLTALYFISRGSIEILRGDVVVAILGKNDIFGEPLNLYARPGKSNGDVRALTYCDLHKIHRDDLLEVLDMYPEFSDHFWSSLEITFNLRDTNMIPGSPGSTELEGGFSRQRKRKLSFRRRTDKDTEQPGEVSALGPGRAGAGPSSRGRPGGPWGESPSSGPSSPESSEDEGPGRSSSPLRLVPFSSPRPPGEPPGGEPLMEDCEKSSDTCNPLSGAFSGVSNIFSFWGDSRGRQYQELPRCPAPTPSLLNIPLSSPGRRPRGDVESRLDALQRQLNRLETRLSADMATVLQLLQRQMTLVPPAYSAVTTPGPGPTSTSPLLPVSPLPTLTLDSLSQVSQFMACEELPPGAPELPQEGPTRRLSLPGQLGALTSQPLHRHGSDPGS
row,Compound,"hERG current change (%, negative = inhibition) at 10uM [%]"
1,CCOc1ccc(NC(=O)C(C)Sc2nccn2C)cc1 (stereo not shown),6.78
2,Cc1cccc(C)c1OC(=O)Cc1ccccc1[N+](=O)[O-],-4.62
3,COc1ccc(CN(CCc2ccccc2)Cc2ccccc2)cc1OC.O=C(O)C(=O)O,-9.99
4,CCn1c(CSc2nc3ccccc3s2)nnc1SCC(=O)c1ccc(O)cc1O,12.2
5,CC(=O)c1cc(C#N)c(Oc2cc(C)cc(C)c2)nc1C,-4.94
6,COc1cccc(C2=CC(=O)C[C@H](c3ccc(F)cc3)C2)c1,-14.9
7,OC(COCc1ccc(Cl)cc1)CN1CCN(CC(O)COCc2ccc(Cl)cc2)CC1 (stereo not shown),-75.2
8,COc1ccccc1/C=C/CN1CCC(Oc2cc(C(=O)NC3CC3)ccc2OC)CC1,-76.5
9,CCOC(=O)C1(CCCc2ccccc2)CCN(C(=O)CCN2CCCCC2=O)CC1,-62.8
10,CCc1cc(=O)oc2cc(OCC(=O)N3C[C@H]4C[C@@H](C3)c3cccc(=O)n3C4)c(Cl)cc12,-3.61
11,COC(=O)c1ccc(OCCCCN2CC(C)OC(C)C2)cc1.O=C(O)C(=O)O (stereo not shown),-20
12,Cc1ccc(Cn2c(C(C)Nc3nc(-c4ccc(Cl)c([N+](=O)[O-])c4)cs3)nc3cc(C(F)(F)F)ccc32)cc1 (stereo not shown),5.46
13,O=C(COn1nnc2ccc(S(=O)(=O)N3CCOCC3)cc21)NCCc1ccccc1,-8.87
14,COc1ccc2[nH]cc(CCN3C(=O)CCC3=O)c2c1,10.7
15,c1ccc(CN=C2NN=C(c3cc4ccccc4o3)CS2)cc1,-16.3
16,O=C(Cn1cnc2c(nnn2Cc2ccccc2)c1=O)c1ccccc1,-8
17,Cc1cc(C(=O)OCC(=O)NCc2ccco2)c(C)n1-c1ccc(F)cc1,-28.3
18,O=C1CC(N2CCN(c3ccc(F)cc3)CC2)C(=O)N1Cc1cccs1 (stereo not shown),-42.5
19,Cc1c([C@@H]2C[C@H]3CN(Cc4cccc(Cl)c4)C(=O)[C@]34CCCN24)cnn1C,-45.5
20,Cc1ccc(NC(=S)NCCN(C2CCCCC2)C2CCCC2)cc1C,-68.1
21,COc1ccccc1CN1CCN(Cc2ccc3ccccc3c2)CC1.O=C(O)C(=O)O,-36.7
22,Cc1cccc(C(=O)NC2CC3CCCC(C2)N3S(=O)(=O)c2ccccc2)c1 (stereo not shown),-77.2

row,Compound,"hERG current change (%, negative = inhibition) at 10uM [%]"
1,COc1ccc(NC(=O)CSc2nnc3ccc(-c4cccnc4)nn23)cc1,-46.4
2,CCCCC[C@H]1CN(C2CCCCC2)C(=O)[C@@H]1CC(=O)NCc1ccc(OC)cc1,-67.4
3,COc1cccc(CNCCc2ccccc2)c1OC.Cl,5.21
4,COc1ccccc1NC(=O)c1ccc(S(=O)(=O)N2CCCC2)cc1,-20.3
5,CCC(NC(=S)NCc1ccc(F)cc1)c1ccc(C)cc1 (stereo not shown),13.7
6,Cn1c(N)c(C(=O)COC(=O)COc2ccc(Cl)cc2)c(=O)n(C)c1=O,-23.1
7,Cc1oc2c(c1C(=O)N1CCOCC1)C(=O)c1ccccc1C2=O,5.25
8,Cc1ccc(S(=O)(=O)N(C)C)cc1NC(=O)C1CCCCC1,-1.12
9,COc1ccc(CCN2C(=O)CC(Cc3ccccc3)C2=O)cc1OC (stereo not shown),-17.2
10,CCOc1ccc(C2c3[nH]c4ccccc4c3CCN2CCCn2cccn2)cc1 (stereo not shown),-68.7
11,COc1ccccc1/C=C/CN1CCC(Oc2ccc(C(=O)N3CCCC3)cc2)CC1,-24.3
12,Cc1cccc(CCNC(=O)CCS(=O)(=O)c2ccc(Br)cc2)c1,8.8
13,COc1cc2ncc(S(=O)(=O)c3ccccc3)c(N3CCC4(CC3)OCCO4)c2cc1OC,-80.8
14,Cc1ccc(NC(=S)N2CCN(CCN3C(=O)c4cccc5cccc(c45)C3=O)CC2)cc1,-1.29
15,COc1ccc(CNC(=O)c2cc3c(=O)n4ccccc4nc3n(CC3CCCO3)c2=N)cc1 (stereo not shown),-72.5
16,CCc1cc2c(SCC(=O)N(C)C3CCS(=O)(=O)C3)ncnc2s1 (stereo not shown),-20.1
17,NC(=O)c1ccc(NC(=O)CSc2nnc(-c3cccnc3)n2Cc2ccco2)cc1,6.87
18,CCOC(=O)N1CCN(C(=O)C2CCCN(c3ncnc4c3nc3n4CCCCC3)C2)CC1 (stereo not shown),-22.9
19,CC(=O)Cn1nnc(-c2ccc(C(F)(F)F)cc2)n1,6.1
20,CCOC(=O)CSc1ccc(C(=O)Nc2ccc(Cl)cc2)cn1,21.8
21,O=c1[nH]cc([N+](=O)[O-])cc1Br,2.05
